# Results filed as inconclusive are left out. A call without a number means that no potency is given here. A number with no mark means an inactive call. Active and inactive are the calls of the source. Calls follow the shape of the dose curve; as a rule, active = well fitted curve in the direction sought with a large enough effect in the repeat runs; inconclusive = weak or mixed curves; inactive = no such curve, though single readings can be large; an effect the other way counts as inactive or inconclusive.
# Assay: Human pregnane X receptor (PXR) small molecule agonists, qHTS cell viability counter screen (AID 1346977); also: nearly all actives have a fitted effect of over 50% in size
# Details: PXR-Luc HepG2 viability, CellTiter-Fluor, 24 h; series mostly up to 92.4 µM
# Procedure, shortened: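 In each well, the PXR reporter HepG2 line was checked for viability: CellTiter-Fluor reagent added 23hr post-dosing, fluorescence read after 1hr incubation at 37C.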
SMILES,Potency,"activity change, negative = cytotoxicity"
CS(=O)(=O)c1ccc([C@@H](O)[C@@H](CF)NC(=O)C(Cl)Cl)cc1,inactive,
C=CC(C)(O)CC/C=C(\C)CCC=C(C)C (stereo not drawn),inactive,
Cc1cc(NS(=O)(=O)c2ccc(N)cc2)nc(C)n1,inactive,
CCC(=O)O[C@]1(C(=O)SCF)[C@H](C)C[C@H]2[C@@H]3C[C@H](F)C4=CC(=O)C=C[C@]4(C)[C@@]3(F)[C@@H](O)C[C@@]21C,inactive,
CC(C)NC[C@@H](O)COc1cccc2ccccc12,inactive,
FC(F)(F)C(F)(F)C(F)(F)C(F)(F)C(F)(F)C(F)(F)C(F)(F)C(F)(F)Br,inactive,
CCN(CC)CC1CCCCN1CC(=O)N1c2ccccc2C(=O)Nc2cccnc21 (stereo not drawn),inactive,
CCN[C@H]1CN(CCCOC)S(=O)(=O)c2sc(S(N)(=O)=O)cc21,inactive,
CCCN(CCC)C(=O)C(CCC(=O)O)NC(=O)c1ccccc1 (stereo not drawn),inactive,
CCCCN1C[C@H](O)[C@@H](O)[C@H](O)[C@H]1CO,inactive,
C[C@@H]1CN(c2c(F)c(N)c3c(=O)c(C(=O)O)cn(C4CC4)c3c2F)C[C@H](C)N1,,5.72% [at 19 µM]
COc1ccc(S(=O)(=O)Nc2nnc(CC(C)C)s2)cc1,inactive,
Cc1c(C(=O)NCCO)[n+](=O)c2ccccc2n1[O-],inactive,
COc1ccccc1OCC(O)COC(N)=O (stereo not drawn),inactive,
CC1(C)S[C@@H]2[C@H](NC(=O)C(C(=O)O)c3ccccc3)C(=O)N2[C@H]1C(=O)O (stereo partly drawn),inactive,
CCN(CC)CCNC(=O)COc1ccc(Cl)cc1,inactive,
CCOC(=O)[C@H](CCc1ccccc1)N[C@@H](C)C(=O)N1Cc2cc(OC)c(OC)cc2C[C@H]1C(=O)O,inactive,
CO[Si](C)(C)OC,inactive,
CO[C@@]1(NC(=O)CSCC#N)C(=O)N2C(C(=O)O)=C(CSc3nnnn3C)CS[C@@H]21,inactive,
CCOC(=O)c1ccccc1O,inactive,

# Assay: Caspase-3/7 induction in HepG2 cells by small molecules, qHTS assay (AID 1346978); also: nearly all actives have a fitted effect of over 15% in size
# Details: HepG2 caspase-3/7 activation, Caspase-Glo luminescence, 17 h; series mostly up to 92.4 µM
# Procedure, shortened: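 Caspase-3/7 induction was measured by Caspase-Glo 3/7 luminescence (30 min, room temperature) after a 17 hr compound exposure of wild-type HepG2 cells seeded at 2,000 per well and pre-incubated 5 hr.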
SMILES,Potency,caspase activation
CCC(=O)Nc1ccc(O)cc1,inactive,
CC(=O)Oc1cc(C(C)C)c(OCCN(C)C)cc1C,inactive,
O=c1[nH]cnc2c1ncn2[C@@H]1O[C@H](CO)[C@@H](O)[C@H]1O,inactive,
N#Cc1ccc(C(c2ccc(C#N)cc2)n2cncn2)cc1,inactive,
NS(=O)(=O)c1cc(-c2nn[nH]n2)c(NCc2cccs2)cc1Cl,inactive,
Cc1c(-c2ccccc2)oc2c(C(=O)OCCN3CCCCC3)cccc2c1=O,inactive,
OCc1ccccc1O,inactive,
C[C@@H]1CN(c2c(F)c(F)c3c(=O)c(C(=O)O)cn(C4CC4)c3c2F)C[C@H](C)N1,,-1.23% [at 19 µM]
CC(=O)N(CC(O)CN(C(C)=O)c1c(I)c(C(=O)NCC(O)CO)c(I)c(C(=O)NCC(O)CO)c1I)c1c(I)c(C(=O)NCC(O)CO)c(I)c(C(=O)NCC(O)CO)c1I (stereo not drawn),inactive,
CC(C)O,inactive,
CN1CCN(c2c(F)cc3c(=O)c(C(=O)O)cn(CCF)c3c2F)CC1,inactive,
CN1CCN(c2c(F)cc3c(=O)c(C(=O)O)cn4c3c2SCC4)CC1,inactive,
O=c1[nH]c(=O)n([C@H]2C[C@H](O)[C@@H](CO)O2)cc1C(F)(F)F,inactive,
Cc1nnc(SCC2=C(C(=O)O)N3C(=O)[C@@H](NC(=O)Cn4cnnn4)[C@H]3SC2)s1,inactive,
CCCCc1ccc2nc(NC(=O)OC)[nH]c2c1,inactive,
Oc1ccccc1C=NCc1ccccc1,inactive,
NC/C=C/C(=O)O,inactive,
COc1ccccc1N1CCN(CCCNc2cc(=O)n(C)c(=O)n2C)CC1,inactive,
CS(=O)(=O)c1ccc([C@@H](O)[C@@H](CF)NC(=O)C(Cl)Cl)cc1,inactive,

SMILES,Potency,caspase activation
C=CC(C)(O)CC/C=C(\C)CCC=C(C)C (stereo not drawn),inactive,
Cc1cc(NS(=O)(=O)c2ccc(N)cc2)nc(C)n1,inactive,
CCC(=O)O[C@]1(C(=O)SCF)[C@H](C)C[C@H]2[C@@H]3C[C@H](F)C4=CC(=O)C=C[C@]4(C)[C@@]3(F)[C@@H](O)C[C@@]21C,inactive,
CC(C)NC[C@@H](O)COc1cccc2ccccc12,inactive,
FC(F)(F)C(F)(F)C(F)(F)C(F)(F)C(F)(F)C(F)(F)C(F)(F)C(F)(F)Br,inactive,
CCN(CC)CC1CCCCN1CC(=O)N1c2ccccc2C(=O)Nc2cccnc21 (stereo not drawn),inactive,
CCN[C@H]1CN(CCCOC)S(=O)(=O)c2sc(S(N)(=O)=O)cc21,inactive,
CCCN(CCC)C(=O)C(CCC(=O)O)NC(=O)c1ccccc1 (stereo not drawn),inactive,
CCCCN1C[C@H](O)[C@@H](O)[C@H](O)[C@H]1CO,inactive,
C[C@@H]1CN(c2c(F)c(N)c3c(=O)c(C(=O)O)cn(C4CC4)c3c2F)C[C@H](C)N1,,0.598% [at 19 µM]
COc1ccc(S(=O)(=O)Nc2nnc(CC(C)C)s2)cc1,inactive,
Cc1c(C(=O)NCCO)[n+](=O)c2ccccc2n1[O-],inactive,
COc1ccccc1OCC(O)COC(N)=O (stereo not drawn),inactive,
CC1(C)S[C@@H]2[C@H](NC(=O)C(C(=O)O)c3ccccc3)C(=O)N2[C@H]1C(=O)O (stereo partly drawn),inactive,
CCN(CC)CCNC(=O)COc1ccc(Cl)cc1,inactive,
CCOC(=O)[C@H](CCc1ccccc1)N[C@@H](C)C(=O)N1Cc2cc(OC)c(OC)cc2C[C@H]1C(=O)O,inactive,
CO[Si](C)(C)OC,inactive,
CO[C@@]1(NC(=O)CSCC#N)C(=O)N2C(C(=O)O)=C(CSc3nnnn3C)CS[C@@H]21,inactive,
CCOC(=O)c1ccccc1O,inactive,

# Source: PubChem BioAssay (Tox21)
